According to ChEMBL document CHEMBL4513216, “Probing the Open Global Health Chemical Diversity Library for Multistage-Active Starting Points for Next-Generation Antimalarials” (ACS Infect Dis, 2020):
About 2,700 (4%) of roughly 68,000 compounds showed an effect of 50% or more. The list comes from a sample in which strong results are over-represented; it also holds similar structures and randomly drawn compounds.

test system: Plasmodium berghei; assay: Screen against P. berghei liver stage (PbLuc), transformed with Luciferase, at 2uM; assay type: functional, HepG2; settings: tested at 2 uM

Compared with Cc1nc(NCc2noc(C3CCCO3)n2)c2sccc2n1 (configuration not stated), Cc1nc(NCCc2noc(C3CCCO3)n2)c2sccc2n1 (configuration not stated) is lower in INHIBITION: 61.69% for the first, 49.63% for the second.

Compared with O=C(NCc1noc(C2CCCO2)n1)c1cn2ccsc2n1 (configuration not stated), O=C(NCCc1noc(C2CCCO2)n1)c1cn2ccsc2n1 (configuration not stated) is higher in INHIBITION: 22.09% for the first, 40.88% for the second.

Compared with Cc1nc(NCc2noc(C3CCCO3)n2)c2ccsc2n1 (configuration not stated), Cc1nc(N(Cc2ccncc2)CC2CCCO2)c2ccsc2n1 (configuration not stated) is lower in INHIBITION: 59.01% for the first, -59.39% for the second.

First: O=C(CCCOc1ccc(F)cc1F)N1CCCC1Cn1cccn1 (configuration not stated)
Second: N#CCCCOc1cccnc1NC(=O)CCC1CCCC1
The INHIBITION of the first is higher: 6.12% for the first, -54.22% for the second.

Compared with CN(Cc1cc2n(n1)CCCN(C(=O)N1CCCC1)C2)Cc1nccs1, O=C(c1cccnc1N1CCCCC1)N1CCCC(n2ccnc2)C1 (configuration not stated) is higher in INHIBITION: -10.4% for the first, 3.33% for the second.

First: CCc1csc(CNc2nc3c(s2)c(C)nn3C)n1
Second: CCc1nc(CNc2nc3c(s2)c(C)nn3C)cs1
The INHIBITION of the first is lower: 28.14% for the first, 51.4% for the second.

Going from Cc1nc(CNc2nc3c(s2)c(C)nn3C)cs1 to CCc1c(C)noc1-c1cnc(NC2CC2)nc1-c1cnc(C)cn1, the INHIBITION falls from 38.49% to 26.93%.

First: O=C(NC1CCc2[nH]c(=O)ccc2C1)C1CCOCC1 (configuration not stated)
Second: Cc1ccc(C(=O)N2CCOCC3(CCN(C4CCOCC4)C3)C2)o1 (configuration not stated)
The INHIBITION of the first is lower: 0.79% for the first, 14.89% for the second.

Going from CCN1CC[C@@]2(C(=O)N3CCOCC3)CCN(C(=O)NC)CC[C@@H]12 to CCC(=O)N1CCCC1C(=O)N1CCC(Cc2ccc(F)cc2)CC1 (configuration not stated), the INHIBITION rises from 19.42% to 69.52%.

Going from CSC1=Nc2c(cnn2-c2ccc(C)cc2)C2=NCCCN12 to CC(C)C1CCCN1C(=O)c1ccc(-n2ncc(C#N)c2N)cc1 (configuration not stated), the INHIBITION falls from 44.7% to -36.67%.

First: CCOc1ccccc1C(=O)N1CCCC1c1ncc2c(n1)CCNC2 (configuration not stated)
Second: O=C1CCNc2ncc(-c3ccccc3Cl)cc2CN1C1CC1
The INHIBITION of the first is lower: -2.7% for the first, 18.48% for the second.

First: O=C(C1CCS(=O)(=O)CC1)N1CCC(Cc2ccc(F)cc2)CC1
Second: CN1C[C@@H](N)C[C@H]1C(=O)N1CCC(Cc2ccc(F)cc2)CC1
The INHIBITION of the first is lower: 9.75% for the first, 29.87% for the second.

Compared with c1cnnc(N2CCCC2CNCc2nc(-c3cccs3)no2)c1 (configuration not stated), Cc1cc(NC(=O)CNC2CCCN(c3cccnn3)C2)on1 (configuration not stated) is higher in INHIBITION: -8.75% for the first, -3.06% for the second.

Going from Cc1cccc(-n2nc(CC(C)C)nc2CS(C)(=O)=O)c1 to CSCC(C)(O)CNS(=O)(=O)c1cccc(C)c1 (configuration not stated), the INHIBITION rises from 3.92% to 9.27%.

Compared with Cc1cc(N2CCC(N(C)C(=O)c3sccc3C)CC2)nc(C)n1, Cc1ccc(N2CCCC(NCC(=O)Nc3cc(C)no3)C2)nn1 (configuration not stated) is higher in INHIBITION: -82.24% for the first, 6.3% for the second.

First: OCC1CCCCN1CCn1ccnc1-c1ccc2c(c1)OCCO2 (configuration not stated)
Second: Cc1cc(-c2nccn2CCN2CCCCC2CO)oc1C (configuration not stated)
The INHIBITION of the first is higher: 63.46% for the first, 47.04% for the second.

Compared with Cc1ccsc1-c1nccn1CCN1CCCCC1CO (configuration not stated), CNC(=O)C1CCCCN1C(=O)c1sc(-c2ccc(C)o2)nc1C (configuration not stated) is higher in INHIBITION: -12.08% for the first, 16.73% for the second.

Going from CC(O)c1cn(Cc2cccc(C(F)(F)F)c2)nn1 (configuration not stated) to CC(O)c1cnn(-c2ccccc2)c1 (configuration not stated), the INHIBITION rises from 19.08% to 23.06%.

First: COc1ccccc1CN1C[C@@H](F)[C@@H](OCc2nc3ccccc3[nH]2)C1
Second: COc1ccccc1CN1C[C@@H](F)[C@@H](OCc2nc3cnccc3[nH]2)C1
The INHIBITION of the first is lower: -6.21% for the first, 14.89% for the second.

Going from COc1ccccc1CN1C[C@@H](F)[C@@H](OCc2nc3ncccc3[nH]2)C1 to O=C1CO[C@@H]2CN(Cc3ccncc3)C[C@H]2N1Cc1ccncc1, the INHIBITION falls from 55.57% to 31.76%.

Compared with O=C(CS(=O)(=O)Cc1cc(Cl)c2c(c1)OCCCO2)NCC1CC1, CCN(Cc1ccc2c(c1)OCCO2)C(=O)NCc1cc[nH]n1 is higher in INHIBITION: 2.77% for the first, 21.31% for the second.

Going from CCNC(c1ccc(F)cc1)c1cccnc1 (configuration not stated) to CCCNC(c1ccc(F)cc1)c1cccnc1 (configuration not stated), the INHIBITION rises from -49.8% to 26.18%.

Going from CCNC(c1ccc(C)cc1)c1cccnc1 (configuration not stated) to CCNC(c1ccc(Cl)cc1)c1cccnc1 (configuration not stated), the INHIBITION rises from -41.21% to 8.37%.

Going from CCNC(c1cccnc1)c1ccc(F)c(C)c1 (configuration not stated) to CCCNC(c1cccnc1)c1ccc(F)c(C)c1 (configuration not stated), the INHIBITION rises from 1.61% to 62.36%.

Compared with CCCNC(c1cccnc1)c1ccc(F)cc1F (configuration not stated), CCNC(c1cccnc1)c1ccc(F)cc1F (configuration not stated) is higher in INHIBITION: -3.32% for the first, 53.98% for the second.

Compared with CCNC(c1ccc(C(C)C)cc1)c1cccnc1 (configuration not stated), CCn1cc(NC(=O)NCC(O)c2ccccc2)cn1 (configuration not stated) is lower in INHIBITION: 58.05% for the first, 20.28% for the second.

First: c1cc(CN2CCC(c3nnc4n3CCCCC4)CC2)c2nonc2c1
Second: c1csc(-c2noc(C3CN(Cc4ccc5c(c4)CCO5)C3)n2)c1
The INHIBITION of the first is lower: -60.89% for the first, 35.6% for the second.

Going from CC(C)n1ncc2c1NC(=O)CC21C(=O)Nc2c(Cl)ccc(Cl)c21 (configuration not stated) to CC(C)n1nc2c(cc1=O)CN(CCOc1ccc(C#N)cc1)CC2, the INHIBITION rises from -40.36% to 9.8%.

Compared with O=C(c1ccnc(-n2ccnc2)c1)N1CCCC(n2cccn2)C1 (configuration not stated), O=C(c1ccnc(-n2ccnc2)c1)N1CCCC(n2ccnc2)C1 (configuration not stated) is higher in INHIBITION: -58.05% for the first, 70.27% for the second.

First: O=C(c1cccc2cccnc12)N1CCCC(n2ccnc2)C1 (configuration not stated)
Second: O=C(c1cccc2ncccc12)N1CCCC(n2ccnc2)C1 (configuration not stated)
The INHIBITION of the first is higher: 54.2% for the first, 43.85% for the second.

Compared with O=C(c1ccc2c(c1)OCO2)N1CCCC(n2ccnc2)C1 (configuration not stated), O=C(c1ccc2c(c1)OCCO2)N1CCCC(n2ccnc2)C1 (configuration not stated) is higher in INHIBITION: -0.05% for the first, 78.98% for the second.

Compared with O=C(c1ccc2c(c1)OCCCO2)N1CCCC(n2ccnc2)C1 (configuration not stated), O=C(c1ccc(-n2ccnc2)cc1)N1CCCC(n2ccnc2)C1 (configuration not stated) is higher in INHIBITION: 11.95% for the first, 28.87% for the second.

Going from Cc1nccn1C1CCCN(C(=O)c2ccnc(-n3ccnc3)c2)C1 (configuration not stated) to O=C(c1ccc(-n2cnnc2)cc1)N1CCCC(n2ccnc2)C1 (configuration not stated), the INHIBITION rises from -13.24% to 56.02%.

Going from O=C(c1ccc(-n2cnnn2)cc1)N1CCCC(n2ccnc2)C1 (configuration not stated) to Cc1nccn1-c1ccc(=O)n(CCNC(=O)c2ccncc2)n1, the INHIBITION falls from 43.79% to -45.03%.

Compared with CN(C)C(=O)N1C[C@H]2CC[C@@H](C1)N(C(=O)c1c(Cl)cccc1Cl)C2, O=C(CC1CCCCC1)N1C[C@@H]2CC[C@H]1CN(Cc1cccnc1)C2 is higher in INHIBITION: -42.12% for the first, 9.56% for the second.

Compared with CN1CCCN(C(=O)NCc2ccccc2Cn2cncn2)CC1, CN1CCN(Cc2ccc(-c3ccc(-c4ccn[nH]4)cc3)nc2)CC1 is lower in INHIBITION: 28.62% for the first, -35.16% for the second.

Going from Cn1cccc1C(=O)OCCNC(=O)c1ccccc1 to Cc1cccc(N(CCC(N)=O)CC(=O)Nc2ccccc2)c1, the INHIBITION rises from -9.17% to 50.31%.

Going from Cc1ccc(CN2Cc3cnn(C)c3C(COCC3CC3)C2)o1 (configuration not stated) to Cc1cc(-c2nn(C)c(Cl)c2CN2CC[C@H](CO)[C@@H](O)C2)no1, the INHIBITION falls from 47.63% to -5.87%.

First: O=c1nc(SCc2cccnc2)c2c(n1CCO)CCCC2
Second: CN1CCCCc2c1nc1c(c2N)CCCC1
The INHIBITION of the first is lower: 13.46% for the first, 14.11% for the second.

Compared with CSCC(C)(O)CNS(=O)(=O)c1cccc(Cl)c1 (configuration not stated), CSCC(C)(O)CNS(=O)(=O)c1ccc(Br)cc1 (configuration not stated) is lower in INHIBITION: 56.89% for the first, 9.27% for the second.

Going from O=c1ccc(-n2ccnc2)nn1CCNS(=O)(=O)c1ccc(Cl)s1 to CC(NC(=O)NCC1(c2ccc(F)cc2)CC1)c1nncn1C (configuration not stated), the INHIBITION rises from -54.51% to -7.13%.

Going from CNC(=O)c1cccc(C2CNCCN2C(=O)c2ccn(C)n2)c1 (configuration not stated) to CN(Cc1ccc(F)cc1)CC1(O)CCN(C(=O)c2ccsc2)C1 (configuration not stated), the INHIBITION rises from 24.56% to 47.4%.

Going from Cc1cccc(N(CCC(N)=O)CC(=O)Nc2cc(Cl)ccc2Cl)c1 to Cc1cccc(N(CCC(N)=O)CC(=O)NC2CCCC2)c1, the INHIBITION falls from -10.14% to -22.8%.

Compared with CC(C)c1cc(NC(=O)CNC2CCCN(c3cccnn3)C2)on1 (configuration not stated), COCCn1cc(NC(=O)NCC(C)N2CCOCC2)cn1 (configuration not stated) is lower in INHIBITION: 53.98% for the first, 20.77% for the second.

Going from CC1=N[C@@]2(CC[C@@H]3CN(CC(=O)N(C)C)C[C@@H]32)C(=O)N1CC1CC1 to Cc1cc(-c2nn(C)c(Cl)c2CN2CCCCC(N)C2)no1 (configuration not stated), the INHIBITION rises from -25.29% to 51.81%.

Compared with COCCCNC(=O)CN(C)C(=O)c1cc(C)ccc1N(C)C(C)C, COCCn1cc(NC(=O)NCC(c2cccc(F)c2)N(C)C)cn1 (configuration not stated) is higher in INHIBITION: -61.5% for the first, 45.57% for the second.

Going from CC(C)C(C)NC(=O)CCN1C(=O)CCc2cc(F)ccc21 (configuration not stated) to CC(C)CNC(=O)CCN1C(=O)CCc2cc(F)ccc21, the INHIBITION rises from 31.16% to 55.39%.

First: CCCC(C)NC(=O)CCN1C(=O)CCc2cc(F)ccc21 (configuration not stated)
Second: COCCN1C[C@H]2CN(C(=O)c3ccc4c(c3)OCO4)CCN2C1=O
The INHIBITION of the first is higher: 6.92% for the first, -2.66% for the second.

Going from NC(=O)C(CNC(=O)Cc1ccc(F)cc1)Cc1ccc(F)cc1 (configuration not stated) to Cc1ccccc1C(=O)NCC(O)c1ccc(F)c(F)c1 (configuration not stated), the INHIBITION rises from -39.58% to 60.13%.

Compared with O=C(NCC(O)c1ccc(F)c(F)c1)c1cccnc1O (configuration not stated), O=C(NCC(O)c1ccc(F)c(F)c1)c1ccccc1F (configuration not stated) is higher in INHIBITION: -38.85% for the first, 26.74% for the second.

Going from O=C(Nc1ccc2c(c1)OCO2)Nc1cnn(C2CCOCC2)c1 to CCn1cc(NC(=O)NCC(C)N(C)C)cn1 (configuration not stated), the INHIBITION rises from -59% to -3.58%.

Compared with CCn1cc(NC(=O)NCC(C)O)cn1 (configuration not stated), CCC(CC)C(CNC(=O)Nc1cnn(CCOC)c1)N(C)C (configuration not stated) is higher in INHIBITION: 62.13% for the first, 66.11% for the second.

Compared with CCOC(=O)c1sc2ccsc2c1CNC(=O)CCOC, CC(C#N)(NC(=O)COc1ccccc1Br)C1CC1 (configuration not stated) is lower in INHIBITION: 27.47% for the first, 8.78% for the second.

Cc1cc(C)n(C2CCN(Cc3c(-c4cc(C)on4)nn(C)c3Cl)C2)n1 (configuration not stated) gave an INHIBITION of -11.77%.
